Measurements taken from PubChem BioAssay.
Activity calls are given as the source filed them.

Key:
[1] = binders of probe aFSTL3 on microarray, primary screen, stem cell growth factor project, biochemical, small-molecule microarray, fluorescence 635/667 (AID 1064); conditions: higher = more signal;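 also: measures binding of the biotinylated anti-FSTL3 antibody to printed compounds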
[2] = binders from COS7 lysate, DM2A8 probe, primary screen, torsin A project, cell lysate, small-molecule microarray, fluorescence 635/667 (AID 1065); conditions: higher = more signal, COS7 lysate expressing mutant human TOR1A
[3] = binders of probe aFGF2 on microarray, primary screen, stem cell growth factor project, biochemical, small-molecule microarray, fluorescence 635/667 (AID 1067); conditions: higher = more signal;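 also: measures binding of biotinylated aFGF2 protein to printed compounds on slides; z-score merges feature fluorescence and signal-to-noise across triplicate slides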
[4] = binders of probe aFGF10 on microarray, primary screen, stem cell growth factor project, biochemical, small-molecule microarray, fluorescence 635/667 (AID 1071); conditions: higher = more signal;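 also: score merges 667 nm spot intensity and signal to noise from triplicate slides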
[5] = target: Neurogenic locus notch homolog protein 2 (Homo sapiens) (UniProt Q04721); assay: Notch2 binders on small-molecule microarrays, primary screen, biochemical, small-molecule microarray, 635 nm fluorescence, stem cell growth factors (AID 1073); conditions: Notch2 binding, higher = more signal
[6] = target: Pro-neuregulin-1, membrane-bound isoform (Homo sapiens) (UniProt Q02297); assay: NRG1 binders on small-molecule microarrays, primary screen, psychiatric disease protein project, biochemical, small-molecule microarray, fluorescence 635/667 (AID 1075); conditions: NRG1 binding, 635 nm fluorescence, higher = more signal;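 also: score combines 667 nm spot fluorescence with signal to noise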
[7] = test system: Neuregulin-1 EGF-like domain; assay: binders of neuregulin-1 EGF-like domain, primary screen, biochemical, small-molecule microarray, 635 nm fluorescence (AID 1081); conditions: small-molecule microarray binding, higher = more signal;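 also: binding of the protein to compounds printed on small-molecule microarray slides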
[8] = FRG1 promoter luciferase signal modulators, primary screen, FRG1 inhibition for FSHD, cell-based, C2C12 myotubes, firefly/Renilla luciferase, luminescence (AID 1084); conditions: higher = more signal, called active from +8 up or from −8 down
[9] = binders of probe aFST on microarray, primary screen, stem cell growth factor project, biochemical, small-molecule microarray, fluorescence 635/667 (AID 1086); conditions: higher = more signal;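 also: score merges 667 nm fluorescence with signal-to-noise of each printed compound spot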
[10] = binders of probe aHhip on microarray, primary screen, stem cell growth factor project, biochemical, small-molecule microarray, fluorescence 635/667 (AID 1087); conditions: higher = more signal;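 also: score merges spot fluorescence at 667nm with spot signal to noise ratio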
[11] = test system: PRMT1 (protein arginine N-methyltransferase 1); assay: PRMT1 binders on small-molecule microarrays, primary screen, biochemical, small-molecule microarray, 635 nm fluorescence (AID 1088); conditions: small-molecule microarray binding, higher = more signal;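 also: binding of Prmt1 protein to compounds spotted on small-molecule microarray slides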
[12] = yeast growth modulation, basal conditions, primary screen, YJM789 clinical isolate, OD600, 24 h (AID 1089);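 also: growth of clinical yeast isolate S. cerevisiae YJM 789 seeded 1000 cells per well; test concentration not given here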; conditions: S. cerevisiae YJM789 growth, higher = more signal, called active from +8 up or from −8 down
[13] = fission yeast growth modulation, primary screen, strain 972, OD600, 24 h, no modulator (AID 1090);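 also: basal condition with compound alone and no growth modifier present; test concentration not given here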; conditions: S. pombe 972 growth, higher = more signal, called active from +8 up or from −8 down
[14] = S. cerevisiae growth modulation with rapamycin, primary screen, strain BY4716, OD600, 96 h (AID 1091); conditions: higher = more signal, called active from +8 up or from −8 down; also: test concentration not given here
[15] = target: Torsin-1A-interacting protein 2 (Homo sapiens) (UniProt Q8NFQ8); assay: LULL1 binders on small-molecule microarray, primary screen, cell lysate, human LULL1 lysate, 635/667 nm fluorescence (AID 1092); conditions: hLULL1 lysate binding, 635 nm fluorescence, higher = more signal;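 also: probe is lysate of COS7 cells overexpressing human LULL1; score merges per-feature 667 nm fluorescence with signal-to-noise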
[16] = E. coli growth modulation, two-sided OD650, primary screen, E. coli filamentation project, strain DRC41, 24 h (AID 1093); conditions: OD650, 24 h, higher = more signal, called active from +8 up or from −8 down;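 also: MC1000 strain lacking acrAB efflux and sulA so SOS filamentation is blocked; test concentration not given here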
[17] = small-molecule microarray binders of probe aLefty2, primary screen, biochemical, biotinylated probe, 635/667 nm fluorescence (AID 1094); conditions: higher = more signal;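 also: score merges spot fluorescence near 667 nm with spot signal-to-noise ratio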
[18] = test system: Noggin (protein binding on small-molecule microarray); assay: Noggin binders on small-molecule microarray, primary screen, biochemical, 635/667 nm fluorescence (AID 1095); conditions: 635 nm fluorescence, higher = more signal;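 also: score merges 667 nm feature fluorescence with signal to noise over triplicate slides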
[19] = target: Neurogenic locus notch homolog protein 3 (Homo sapiens) (UniProt Q9UM47); assay: NOTCH3 binders on small-molecule microarray, primary screen, biochemical, 635/667 nm fluorescence (AID 1096); conditions: NOTCH3 binding, 635 nm fluorescence, higher = more signal
[20] = small-molecule microarray binders of probe aEGFR, primary screen, biochemical, biotinylated probe, 635/667 nm fluorescence (AID 1097); conditions: higher = more signal;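 also: probe is a biotinylated anti-EGFR antibody binding compounds printed on slides; score combines fluorescence near 667 nm and signal to noise of each spot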

Chain of Neurogenic locus notch homolog protein 3 (Homo sapiens) (Q9UM47 whole entry, looked up): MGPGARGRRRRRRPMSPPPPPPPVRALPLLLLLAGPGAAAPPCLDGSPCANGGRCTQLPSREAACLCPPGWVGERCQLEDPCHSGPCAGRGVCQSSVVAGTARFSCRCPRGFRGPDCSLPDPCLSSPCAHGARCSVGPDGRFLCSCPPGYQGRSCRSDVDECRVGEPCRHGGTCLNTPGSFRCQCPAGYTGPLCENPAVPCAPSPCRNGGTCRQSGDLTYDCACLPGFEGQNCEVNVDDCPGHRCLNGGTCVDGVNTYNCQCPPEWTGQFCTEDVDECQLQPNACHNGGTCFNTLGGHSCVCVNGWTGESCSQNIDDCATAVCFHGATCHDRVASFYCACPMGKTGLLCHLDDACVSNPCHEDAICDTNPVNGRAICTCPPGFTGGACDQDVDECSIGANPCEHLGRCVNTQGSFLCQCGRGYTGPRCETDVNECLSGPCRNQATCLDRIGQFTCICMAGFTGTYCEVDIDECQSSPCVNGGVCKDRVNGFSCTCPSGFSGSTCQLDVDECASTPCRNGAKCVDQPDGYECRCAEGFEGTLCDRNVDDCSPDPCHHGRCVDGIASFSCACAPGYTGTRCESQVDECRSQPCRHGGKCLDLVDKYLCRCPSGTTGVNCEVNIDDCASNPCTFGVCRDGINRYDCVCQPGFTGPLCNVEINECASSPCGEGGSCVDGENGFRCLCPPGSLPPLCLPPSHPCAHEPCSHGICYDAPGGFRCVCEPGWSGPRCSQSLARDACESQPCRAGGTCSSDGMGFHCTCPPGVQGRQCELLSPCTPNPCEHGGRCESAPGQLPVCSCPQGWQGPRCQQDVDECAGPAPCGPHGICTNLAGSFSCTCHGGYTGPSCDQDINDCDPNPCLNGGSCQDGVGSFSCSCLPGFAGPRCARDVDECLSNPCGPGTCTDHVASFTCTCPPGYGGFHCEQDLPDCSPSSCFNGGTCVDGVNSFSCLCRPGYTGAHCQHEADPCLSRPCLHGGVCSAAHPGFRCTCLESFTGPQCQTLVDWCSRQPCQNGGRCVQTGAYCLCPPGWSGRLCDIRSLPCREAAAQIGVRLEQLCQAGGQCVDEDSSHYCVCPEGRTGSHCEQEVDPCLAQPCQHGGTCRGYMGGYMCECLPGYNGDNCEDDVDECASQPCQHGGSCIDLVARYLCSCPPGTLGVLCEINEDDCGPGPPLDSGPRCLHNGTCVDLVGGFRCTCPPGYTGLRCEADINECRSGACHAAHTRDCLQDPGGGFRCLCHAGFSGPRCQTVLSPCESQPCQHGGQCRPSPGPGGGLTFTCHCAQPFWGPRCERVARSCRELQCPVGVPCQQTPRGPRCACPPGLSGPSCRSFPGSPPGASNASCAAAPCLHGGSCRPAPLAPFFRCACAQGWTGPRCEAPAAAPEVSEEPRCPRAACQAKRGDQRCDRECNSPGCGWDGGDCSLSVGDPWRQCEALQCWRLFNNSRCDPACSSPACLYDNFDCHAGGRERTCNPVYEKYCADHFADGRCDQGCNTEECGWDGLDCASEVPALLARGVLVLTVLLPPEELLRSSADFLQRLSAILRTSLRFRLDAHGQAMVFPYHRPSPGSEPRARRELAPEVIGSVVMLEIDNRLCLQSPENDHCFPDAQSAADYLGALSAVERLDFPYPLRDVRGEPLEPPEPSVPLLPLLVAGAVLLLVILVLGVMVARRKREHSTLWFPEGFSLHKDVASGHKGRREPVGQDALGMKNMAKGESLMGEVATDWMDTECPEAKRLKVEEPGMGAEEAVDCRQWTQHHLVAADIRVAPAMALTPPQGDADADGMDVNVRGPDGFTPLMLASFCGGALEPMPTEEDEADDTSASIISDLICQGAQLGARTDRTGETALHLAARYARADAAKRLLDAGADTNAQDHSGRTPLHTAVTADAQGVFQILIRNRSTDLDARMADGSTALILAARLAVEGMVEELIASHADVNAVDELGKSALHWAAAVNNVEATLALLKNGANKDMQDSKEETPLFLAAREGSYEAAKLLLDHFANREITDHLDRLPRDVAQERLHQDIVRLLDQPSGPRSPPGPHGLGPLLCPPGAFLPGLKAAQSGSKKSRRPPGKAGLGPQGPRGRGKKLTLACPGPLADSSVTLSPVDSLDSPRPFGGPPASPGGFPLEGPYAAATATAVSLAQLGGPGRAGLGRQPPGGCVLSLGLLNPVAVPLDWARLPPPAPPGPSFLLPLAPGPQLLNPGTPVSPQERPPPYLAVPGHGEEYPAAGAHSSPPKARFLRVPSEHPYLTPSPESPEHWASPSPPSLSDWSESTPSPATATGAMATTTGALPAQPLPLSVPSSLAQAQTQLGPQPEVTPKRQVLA
Chain of Pro-neuregulin-1, membrane-bound isoform (Homo sapiens) (Q02297 whole entry, looked up, the tested form may be a part, canonical isoform): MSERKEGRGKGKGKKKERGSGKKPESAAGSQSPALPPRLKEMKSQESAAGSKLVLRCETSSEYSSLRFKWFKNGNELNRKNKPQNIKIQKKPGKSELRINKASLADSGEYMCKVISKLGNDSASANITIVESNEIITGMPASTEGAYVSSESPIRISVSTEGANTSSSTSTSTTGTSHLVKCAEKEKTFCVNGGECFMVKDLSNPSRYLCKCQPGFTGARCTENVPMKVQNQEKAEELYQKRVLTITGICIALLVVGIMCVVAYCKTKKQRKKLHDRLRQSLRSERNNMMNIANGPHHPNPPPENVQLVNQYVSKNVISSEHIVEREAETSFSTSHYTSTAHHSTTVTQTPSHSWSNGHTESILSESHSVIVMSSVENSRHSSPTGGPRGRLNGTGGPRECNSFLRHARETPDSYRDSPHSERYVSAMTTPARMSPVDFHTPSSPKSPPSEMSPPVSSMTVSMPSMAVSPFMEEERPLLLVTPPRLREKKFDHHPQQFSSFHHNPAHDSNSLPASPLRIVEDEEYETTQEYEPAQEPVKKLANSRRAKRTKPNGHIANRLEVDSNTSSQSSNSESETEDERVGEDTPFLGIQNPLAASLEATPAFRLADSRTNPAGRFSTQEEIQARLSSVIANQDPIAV
Chain of Torsin-1A-interacting protein 2 (Homo sapiens) (Q8NFQ8 whole entry, looked up): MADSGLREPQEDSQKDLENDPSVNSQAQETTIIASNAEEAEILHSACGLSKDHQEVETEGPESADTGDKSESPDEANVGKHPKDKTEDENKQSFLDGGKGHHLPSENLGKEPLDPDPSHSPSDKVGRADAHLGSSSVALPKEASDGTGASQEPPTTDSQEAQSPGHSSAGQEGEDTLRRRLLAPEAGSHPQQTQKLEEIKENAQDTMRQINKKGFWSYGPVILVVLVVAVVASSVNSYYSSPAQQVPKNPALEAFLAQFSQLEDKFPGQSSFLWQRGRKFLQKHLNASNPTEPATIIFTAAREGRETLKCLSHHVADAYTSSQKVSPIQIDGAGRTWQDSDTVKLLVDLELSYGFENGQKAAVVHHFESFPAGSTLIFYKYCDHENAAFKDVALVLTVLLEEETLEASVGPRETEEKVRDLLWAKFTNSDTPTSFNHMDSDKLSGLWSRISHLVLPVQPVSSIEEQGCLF

## CCCCC=C[C@@H](NC(=O)c1ccc(C(F)(F)F)cc1)c1ccccc1
[1]
  composite z-score: 0.385
[2]
  composite z-score: 0.0374
[3]
  composite z-score: -0.0583
[4]
  composite z-score: -0.0239
[5]
  composite z-score: -0.955
[6]
  composite z-score: 0.297
[7]
  composite z-score: -0.444
[8]
  z-score: 1.02 (inactive)
[9]
  composite z-score: -0.392
[10]
  composite z-score: 0.449
[11]
  composite z-score: -0.461
[12]
  z-score: -0.27 (inactive)
[13]
  z-score: -8.36 (active)
[14]
  z-score: -1.79 (inactive)
[15]
  composite z-score: 0.748
[16]
  z-score: -1.07 (inactive)
[17]
  composite z-score: -0.0285
[18]
  composite z-score: -0.905
[19]
  composite z-score: -0.76
[20]
  composite z-score: -0.566

## COC(=O)C1=CC(CCCO)=CC(c2ccc(CN3CCCC3)cc2)N(Cc2sc3ccccc3c2Cl)C=C1C(=O)OC (stereo not given)
[1]
  composite z-score: 0.688
[2]
  composite z-score: 2.31
[3]
  composite z-score: 0.321
[4]
  composite z-score: 1.31
[5]
  composite z-score: 1.73
[6]
  composite z-score: 2.43
[7]
  composite z-score: 1.32
[8]
  z-score: -0.591 (inactive)
[9]
  composite z-score: 1.21
[10]
  composite z-score: 0.167
[11]
  composite z-score: 1.54
[12]
  z-score: -3.34 (inactive)
[13]
  z-score: -7.33 (inactive)
[14]
  z-score: -1.39 (inactive)
[15]
  composite z-score: 3.3
[16]
  z-score: -0.542 (inactive)
[17]
  composite z-score: 0.91
[18]
  composite z-score: 0.766
[19]
  composite z-score: 1.04
[20]
  composite z-score: 0.681

## Cc1ccc(S[C@]2(C(=O)NCCCN(C)C)CC(=O)N(Cc3ccccc3Cl)[C@@H]2c2ccc(CO)cc2I)cc1
[1]
  composite z-score: 1.23
[2]
  composite z-score: -0.42
[3]
  composite z-score: -0.0996
[4]
  composite z-score: -0.855
[5]
  composite z-score: -1.17
[6]
  composite z-score: 1.07
[7]
  composite z-score: 0.801
[8]
  z-score: -1.4 (inactive)
[9]
  composite z-score: 0.141
[10]
  composite z-score: -0.0346
[11]
  composite z-score: -0.338
[12]
  z-score: 0.641 (inactive)
[13]
  z-score: -2.52 (inactive)
[14]
  z-score: 1.43 (inactive)
[15]
  composite z-score: 0.605
[16]
  z-score: 0.562 (inactive)
[17]
  composite z-score: 0.258
[18]
  composite z-score: -0.845
[19]
  composite z-score: -1.22
[20]
  composite z-score: -0.209

## Cc1ccc(S(=O)(=O)N2[C@@H](c3ccccc3)C(C(=O)O)=CC[C@H]2c2ccc(C#N)cc2)cc1
[1]
  composite z-score: 0.163
[2]
  composite z-score: -0.198
[3]
  composite z-score: 0.0624
[4]
  composite z-score: 1.07
[5]
  composite z-score: 1.39
[6]
  composite z-score: 1.72
[7]
  composite z-score: 0.808
[8]
  z-score: -3.73 (inactive)
[9]
  composite z-score: 0.538
[10]
  composite z-score: -0.265
[11]
  composite z-score: 1.21
[12]
  z-score: -0.143 (inactive)
[13]
  z-score: 0.612 (inactive)
[14]
  z-score: -0.371 (inactive)
[15]
  composite z-score: 3.39
[16]
  z-score: -1.5 (inactive)
[17]
  composite z-score: -0.003
[18]
  composite z-score: -0.495
[19]
  composite z-score: 0.721
[20]
  composite z-score: -0.0238

## COCCOC(=O)N1C(=O)[C@@]2(c3cc(C#CC4(O)CCCCCC4)ccc31)[C@H](c1ccc(OCCO)cc1)N1[C@H](c3ccccc3)[C@H](c3ccccc3)OC(=O)[C@H]1[C@@H]2C(=O)N1CCCCCCC1
[1]
  composite z-score: 1.81
[2]
  composite z-score: 0.437
[3]
  composite z-score: 0.466
[4]
  composite z-score: 0.276
[5]
  composite z-score: 1.25
[6]
  composite z-score: 1.77
[7]
  composite z-score: 1.29
[8]
  z-score: 0.222 (inactive)
[9]
  composite z-score: 2.41
[10]
  composite z-score: 2.99
[11]
  composite z-score: 1.55
[12]
  z-score: 1.42 (inactive)
[13]
  z-score: 0.598 (inactive)
[14]
  z-score: 3.68 (inactive)
[15]
  composite z-score: 3.09
[16]
  z-score: 0.436 (inactive)
[17]
  composite z-score: 1.15
[18]
  composite z-score: 1.82
[19]
  composite z-score: 1.11
[20]
  composite z-score: 0.753

## C=CCC(OC(C)=O)[C@@H]1[C@@H](N(Cc2cc3ccccc3o2)C(=O)c2ccc(-c3ccccc3)cc2)c2cc(OCCCO)ccc2N1C(=O)c1ccc2ccccc2n1 (stereo not given in full)
[1]
  composite z-score: -0.128
[2]
  composite z-score: -0.0562
[3]
  composite z-score: -0.128
[4]
  composite z-score: 0.0599
[5]
  composite z-score: -0.234
[6]
  composite z-score: 0.0289
[7]
  composite z-score: -0.464
[8]
  z-score: -1.47 (inactive)
[9]
  composite z-score: 0.268
[10]
  composite z-score: 0.417
[11]
  composite z-score: -0.766
[12]
  z-score: 0.806 (inactive)
[13]
  z-score: 0.0887 (inactive)
[14]
  z-score: 1.16 (inactive)
[15]
  composite z-score: 0.607
[16]
  z-score: 0.859 (inactive)
[17]
  composite z-score: -0.072
[18]
  composite z-score: 0.0917
[19]
  composite z-score: -0.781
[20]
  composite z-score: -0.0151

## CC(C)C[C@H]1NC(=O)[C@@H](C)NC(=O)[C@@]23C(=O)N[C@@H](Cc4ccccc4)C2[C@H](C)[C@@]2(C)O[C@H]2C3/C=C/C/C=C\CNC1=O (stereo not given in full)
[1]
  composite z-score: -0.112
[2]
  composite z-score: -0.0039
[3]
  composite z-score: -0.185
[4]
  composite z-score: 0.346
[5]
  composite z-score: 0.125
[6]
  composite z-score: 0.483
[7]
  composite z-score: 0.798
[8]
  z-score: 1.85 (inactive)
[9]
  composite z-score: -0.141
[10]
  composite z-score: -0.121
[11]
  composite z-score: 0.938
[12]
  z-score: -0.904 (inactive)
[13]
  z-score: -0.721 (inactive)
[14]
  z-score: -0.651 (inactive)
[15]
  composite z-score: 1.28
[16]
  z-score: -0.64 (inactive)
[17]
  composite z-score: -0.221
[18]
  composite z-score: 0.407
[19]
  composite z-score: 0.596
[20]
  composite z-score: -0.0615

## CC(C)C(=C=CC[C@@H](O)c1cccc(OCCO)c1)CCO
[1]
  composite z-score: -0.226
[2]
  composite z-score: 0.17
[3]
  composite z-score: -0.085
[4]
  composite z-score: 0.742
[5]
  composite z-score: 0.271
[6]
  composite z-score: -0.163
[7]
  composite z-score: 0.364
[8]
  z-score: -0.202 (inactive)
[9]
  composite z-score: 0.321
[10]
  composite z-score: 0.0505
[11]
  composite z-score: -0.102
[12]
  z-score: 0.493 (inactive)
[13]
  z-score: -0.0344 (inactive)
[14]
  z-score: -0.0595 (inactive)
[15]
  composite z-score: 1.07
[16]
  z-score: 0.739 (inactive)
[17]
  composite z-score: -0.0003
[18]
  composite z-score: 0.305
[19]
  composite z-score: 0.454
[20]
  composite z-score: 0.0241

## CCCCC(O)C1C=CC2C(=O)NC(=O)C2N1Nc1ccccn1 (stereo not given)
[1]
  composite z-score: -0.197
[2]
  composite z-score: -0.0611
[3]
  composite z-score: -0.0691
[4]
  composite z-score: 0.329
[5]
  composite z-score: 0.949
[6]
  composite z-score: 0.699
[7]
  composite z-score: 0.683
[8]
  z-score: 0.86 (inactive)
[9]
  composite z-score: 0.0344
[10]
  composite z-score: -0.128
[11]
  composite z-score: -0.357
[12]
  z-score: 0.374 (inactive)
[13]
  z-score: 0.667 (inactive)
[14]
  z-score: 0.0569 (inactive)
[15]
  composite z-score: 0.0273
[16]
  z-score: -1.73 (inactive)
[17]
  composite z-score: -0.0825
[18]
  composite z-score: -0.0426
[19]
  composite z-score: -0.421
[20]
  composite z-score: -0.067
